Inconclusive results are not listed. A call without a number means that no potency is given here. Unmarked numbers belong to inactive results. The source made the active and inactive calls. Calls follow the shape of the full dose curve.
Potency is read from the fitted curve at half-maximal effect.

Chain of Acetylcholinesterase (Homo sapiens) (P22303 whole entry, looked up): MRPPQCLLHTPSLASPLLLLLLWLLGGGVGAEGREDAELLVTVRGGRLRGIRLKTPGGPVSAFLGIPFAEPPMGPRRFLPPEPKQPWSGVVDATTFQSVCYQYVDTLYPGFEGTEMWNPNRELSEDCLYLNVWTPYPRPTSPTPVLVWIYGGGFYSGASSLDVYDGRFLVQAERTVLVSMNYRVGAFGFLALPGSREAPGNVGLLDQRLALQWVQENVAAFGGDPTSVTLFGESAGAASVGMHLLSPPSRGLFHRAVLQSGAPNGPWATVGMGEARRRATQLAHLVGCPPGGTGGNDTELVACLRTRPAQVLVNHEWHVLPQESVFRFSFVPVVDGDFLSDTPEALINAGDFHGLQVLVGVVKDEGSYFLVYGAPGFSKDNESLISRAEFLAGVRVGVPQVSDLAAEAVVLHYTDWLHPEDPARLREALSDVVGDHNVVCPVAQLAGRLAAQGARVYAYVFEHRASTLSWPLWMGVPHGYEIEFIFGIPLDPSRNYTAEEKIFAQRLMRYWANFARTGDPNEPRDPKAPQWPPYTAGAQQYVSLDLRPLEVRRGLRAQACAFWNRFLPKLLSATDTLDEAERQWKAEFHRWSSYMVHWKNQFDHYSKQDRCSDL

For this assay, the target named is Acetylcholinesterase (Homo sapiens) (UniProt P22303). Kind of assay: Acetylcholinesterase (AChE) small molecule antagonists: fluorescence cell-based qHTS assay (AID 1347398). Also: nearly all actives have a fitted effect of over 50% in size. To be noted: SH-SY5Y cells; Potency: AChE activity; outcome: AChE activity; series mostly up to 115 µM. The procedure, abridged:
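SH-SY5Y cells (2000/well), attached overnight, incubated with compound 30 min at 37 C. Acetylthiocholine plus Thiolite Green then added for 40 min at room temperature. Thiocholine fluorescence (Ex/Em 490/520 nm) reports cellular AChE activity.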
On the technique in general: Quantitative high-throughput screening tests each substance at several concentrations.
Regarding `C/C=C/c1ccc(OCC)c(O)c1`, the Potency result is “inactive”.
For `c1ccc2cc3c(ccc4ccccc43)cc2c1`, the Potency entry was “inactive”.
On the same count and under the same terms, the same measure for `CC1=CC[C@H](C(C)C)C=C1`: “inactive”; for `O=C(Nc1ccc2c(c1)Cc1ccccc1-2)C(F)(F)F`: “inactive”.
For `CCn1cc(C(=O)O)c(=O)c2cc(F)c(N3CCN(C)CC3)cc21`, the activity change, negative = inhibition was 2.98% [at 23.8 µM].
As for `Clc1ccc2c(c1)Nc1ccccc1S2`, the Potency result is “inactive”.
On the same count and under the same terms, then `O=c1[nH]c(=O)n([C@H]2C[C@H](O)[C@@H](CO)O2)cc1Br`, with “inactive”; and `C=C(C)C(=O)OCCOCCOCCOC(=O)C(=C)C`, with “inactive”; and `Cc1ccc(S(N)(=O)=O)cc1`, with “inactive”.
In the case of `O=C(c1ccccc1)c1ccccc1O`, the Potency entry is “inactive”.
On the same count and under the same terms, the same measure for `CC(C)c1cc(C(C)C)cc(C(C)C)c1`: “inactive”; for `CN(C)C=O`: “inactive”.
With `Fc1ccc(Br)cc1`, the Potency result is “inactive”.
On to `CCCCCC1Nc2cc(C(F)(F)F)c(S(N)(=O)=O)cc2S(=O)(=O)N1` (centres undefined), for which the Potency is 9.77 µM (active).
Regarding `CCCCCCCCCCCCCCCCC`, the Potency entry was “inactive”.
`CCOC(=O)OCC`: the Potency entry was “inactive”.
Take `CCOCCOCC`: the Potency entry was “inactive”.
Take `Nc1cccc2c1CN(C1CCC(=O)NC1=O)C2=O` (centres undefined): the Potency result is “inactive”.
The same measure, in the same setting: then `Cc1cc(CCCOc2c(C)cc(-c3noc(C(F)(F)F)n3)cc2C)on1`, with “inactive”; and `CC(c1cc(C(C)(C)C)cc(C(C)(C)C)c1O)c1cc(C(C)(C)C)cc(C(C)(C)C)c1O`, with “inactive”.
Regarding `O=c1[nH]c2ccc(S(=O)CCN3CCC(Cc4ccc(F)cc4)CC3)cc2o1` (centres undefined), the Potency was 1.12 µM (active).
As to `CCCCOC(=O)c1ccccc1`, the Potency result is “inactive”.
As for `O=C(O)c1cc(Cl)cc(Cl)c1`, the Potency result was “inactive”.
Turning to `COC(=O)CC(=O)C(C)(C)C`, the Potency result was “inactive”.
